# High-throughput results deposited in PubChem BioAssay by National Center for Advancing Translational Sciences (NCATS).
# The list is not random: actives were taken first. Their share in the collection is about 10%.
# G9a block = blocks human histone lysine methyltransferase G9a; Q96KQ7; G9a H3K9 monomethylation, AlphaScreen, 2 h; Potency, µM (series often up to 102 µM), for the others: at the highest dose activity, negative = inhibition, usual class: inhibitors; 8.8% of 350,000 active; AID 504332; further: on the % scale 0 is the no-effect control and ±100 the full control effect; nearly all actives have a fitted effect of over 75% in size
# Target sequence (Q96KQ7 913-1193 limits assumed): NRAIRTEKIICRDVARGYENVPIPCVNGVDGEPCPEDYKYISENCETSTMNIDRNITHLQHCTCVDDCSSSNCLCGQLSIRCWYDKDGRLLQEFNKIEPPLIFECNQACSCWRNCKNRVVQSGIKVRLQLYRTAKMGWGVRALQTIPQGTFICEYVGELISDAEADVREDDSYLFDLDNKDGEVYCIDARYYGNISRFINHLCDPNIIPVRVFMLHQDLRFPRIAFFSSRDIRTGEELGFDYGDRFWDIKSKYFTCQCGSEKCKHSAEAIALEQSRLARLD
#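 Signal arises when biotinylated H3K9 peptide, once monomethylated, bridges streptavidin donor and antibody-captured acceptor beads. Enzyme at 20 nM was preincubated 15 min with test compounds; peptide 500 nM and SAM 20 uM then reacted for 2 h.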
# GLS inh = inhibitors of human glutaminase (GLS); O94925; GLS enzymatic activity, qHTS titration; Potency, µM (highest dose often 45.5 µM), for the others: at the highest dose activity change, negative = inhibition, hits mostly inhibitors; 0.21% of 410,000 active; AID 624170; further: on the % scale 0 is the no-effect control and ±100 the full control effect
#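 Enzyme dispensed in phosphate buffer (45 mM, pH 8.2, 0.02% Tween-20), compounds pinned in, then 1 mM L-glutamine solution and the glutamate oxidase–HRP–Amplex Red mix added; fluorescence read immediately and again after 30 min at room temperature.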
# JMJD2A Tudor inh = blocks the human JMJD2A Tudor domain | O75164 | AlphaScreen JMJD2A-Tudor / H3K4me3 peptide binding | Potency, µM (titrated, usually from 114 µM), for inactives: at the top dose activity change, negative = inhibition, actives largely listed as inhibitors | 4.4% of 390,000 active; further: on the % scale 0 is the no-effect control and ±100 the full control effect; nearly all actives have a fitted effect of over 50% in size
# HP1b chromo inh = inhibitors of HP1-beta chromodomain binding to methylated histone tails. AlphaScreen HP1-beta / biotin-H3K9me3 peptide binding. P83916. 0.56% of 390,000 active. Potency, µM (series often up to 114 µM), inactives show at the top dose activity change, negative = inhibition, usual class: inhibitors; further: nearly all actives have a fitted effect of over 70% in size
# Target sequence (P83916 whole entry, looked up): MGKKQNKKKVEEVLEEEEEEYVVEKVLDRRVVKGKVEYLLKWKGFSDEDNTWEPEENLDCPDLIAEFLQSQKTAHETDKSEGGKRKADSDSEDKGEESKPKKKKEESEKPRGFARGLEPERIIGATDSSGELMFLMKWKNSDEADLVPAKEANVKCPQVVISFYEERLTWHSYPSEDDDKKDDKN
#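 AlphaScreen: HP1-beta (50 nM) preformed 30 min with biotin-H3(1-18)K9me3 peptide (50 nM) in PBS pH 7.4, 0.01% Tween-20. Compound added for 30 min at RT, then streptavidin donor/nickel chelate acceptor beads (10 ug/mL) for 30 min.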
# BAZ2B inh = blocks human BAZ2B; AID 504333; Potency, µM (doses to about 114 µM), for the others: at the top dose activity change, negative = inhibition, actives largely listed as inhibitors; AlphaScreen BAZ2B-H3K14Ac peptide displacement; 4.4% of 360,000 active; Q9UIF8; further: on the % scale 0 is the no-effect control and ±100 the full control effect; nearly all actives have a fitted effect of over 60% in size
#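 Compounds, titrated to a top concentration of 110 uM, were incubated 30 min at room temperature with preformed BAZ2B/acetyl-K14 H3 peptide complex (50 nM each). Proximity signal was measured by AlphaScreen after 20 min with beads.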
# The depositor's hits bear a star; ? = inconclusive; · = not tested or not shown; [ ] = another dose, or the depositor's remark. The call rests on the fitted dose curve; in most records, active means well fitted curve in the direction sought with a large enough effect; inconclusive means small, poorly fitted or top-dose-only effect, or another doubt; inactive means no such curve, though single readings can be large; an effect the other way counts as inactive or inconclusive. Potency means the concentration at half of the fitted maximal effect.
SMILES,G9a block,GLS inh,JMJD2A Tudor inh,HP1b chromo inh,BAZ2B inh
COc1ccccc1-n1nnnc1SCC(=O)NCC1CCCO1 (stereo not given),56µM*,-7%,-10%,26%,1%
CCOc1ccc(NC(=O)NCCn2nnc3cc(S(=O)(=O)N(C)C)ccc32)cc1,28%[59 µM],6%,1%,32%,-1%
COc1ccc(CN2CCC(n3nccc3NC(=O)C3CCCC3)CC2)c(OC)c1,·,9%,-34%,-7%,-18%
Cc1ccc(S(=O)(=O)N(CC(=O)NCc2ccncc2)Cc2ccccc2F)cc1,-1%,9%,-6%,26%,-12%
O=S(=O)(c1ccc(NC(=S)Nc2ccc3c(c2)OCO3)cc1)N1CCOCC1,?,19%,-29%,-24%,-7%
Cc1ccccc1Nc1c(-c2cccc(N(C)C)c2)nc2ccc(Br)cn12,-12%[59 µM],-10%,-25%,-4%,-30%
O=C(NCc1cccs1)C1CCC(CNS(=O)(=O)c2cccc3nsnc23)CC1 (stereo not given),-5%,2%,-15%,19%,-1%
CCCc1oc(C(=O)O)cc1CN,?,-28%,-19%,39%,?
COC(=O)N/N=C/c1cc(C)n(-c2ccc(Br)cc2)c1C,·,-7%,-25%,?,45µM*
O=S1(=O)N=C(Nc2nncs2)c2ccccc21,2µM*,1%,?,-17%,56µM*
CC(=O)NC(=S)Nc1ccc(NC(=O)COc2ccc(C(C)C)cc2)cc1,?,5%,-1%,29%,?
CCCCCCCCNC(=S)NCCN1CCCCC1,45µM*,-6%,79µM*,?,?
Cc1cc(=O)[nH]c(SCCOc2ccc(OC(C)C)cc2)n1,14µM*,-3%,?,4%,-32%
Cc1ccc(-c2nc3ccccc3s2)cc1NC(=S)NC(=O)/C=C/c1ccco1,50µM*,4%,-26%,8%,?
COc1ccc(S(=O)(=O)N2CCN(c3ccc(F)cc3)CC2)cc1OC,-1%,4%,2%,28%,?
COC(=O)c1ccc(COc2ccc(Cl)cc2)o1,114%,7%,42%,79%,38%
CCC1CO/C(=C(\C(Cl)=C(Cl)Cl)[N+](=O)[O-])N1 (stereo not given),79µM*,11%,-16%[11.4 µM],?,2%
Nc1sc(-c2ccccc2)c(Cc2ccccc2)c1C(=O)O,50µM*,18%,?,?,·
COc1cc(-c2nc3cnccn3c2Nc2ccc3c(c2)OCCO3)ccc1O,?,15%,-35%,0%,2%
O=C(Nc1nnc(-c2ccncc2)o1)c1ccc2ccccc2c1,6%,8%,-22%,38%,79µM*
Cc1ccc(CC(=O)NCc2ccc(Cl)cc2)cc1,-9%,-29%,?,?,?
O=C1OCC/C1=C\NCCCN/C=C1\CCOC1=O,·,6%,·,·,·
CC(=O)c1ccc(NC(=O)CSc2nnc(Cc3cccn3C)n2-c2ccc(F)cc2)cc1,50µM*,6%,?,-8%,50µM*
CC1(C)CC(=O)C2=C(C1)Nc1ccccc1NC2c1nc2ccccc2[nH]1 (stereo not given),-12%,4%,-10%,35%,28%
Cc1ccc(NC(=O)NNS(=O)(=O)c2ccc(Br)cc2)cc1,10%[12.7 µM],14%,-2%,24%,15%
SMILES,G9a block,GLS inh,JMJD2A Tudor inh,HP1b chromo inh,BAZ2B inh
COc1cccc(/C=C2\SC(=S)N(CCCC(=O)Nc3ccc(C(=O)O)cc3)C2=O)c1,·,9%,?,-9%,?
O=C(COC(=O)c1cc(=O)[nH]c2ccccc12)Nc1ccccc1F,·,2%,-10%,1%,·
Fc1cccc(F)c1/C=C/c1ccc2ccccc2n1,?,7%,82%,202%,77%
O=C(NCc1ccc2[nH]c3c(c2c1)CCCC3)c1ccc(S(=O)(=O)N2CCCCC2)cc1,71µM*,7%,-21%,7%,-32%
COc1ccc2c(c1)[C@H]1[C@H](CO2)[C@H](c2ccccc2)[C@]2(C)C(=O)Nc3ccc(C)cc3C(=O)N12,·,-1%,?,-11%,·
CCOC(=O)c1cc(-c2ccc(OC)cc2)n(CCC(=O)Nc2ccc(OC)cc2OC)c1C,?,-3%,?,-12%,-33%
CCn1c(C)cc(/C=C2\NC(=O)N(Cc3ccc(Cl)cc3)C2=O)c1C,0%,-11%,-32%,-17%,-10%
CCOC(=O)c1c(-c2cccc([N+](=O)[O-])c2)csc1N,?,39%,?,-24%,50µM*
O=C(CN1CCCCCC1)N/N=C/c1cccc(Cl)c1Cl,?,14%,10µM*,?,56µM*
Cc1ccc(CNc2ncnc3ccc(-c4ccc5c(c4)OCO5)cc23)s1,·,·,-26%,·,·
Cc1c(C(=O)Nc2nc(-c3ccccn3)cs2)oc2ccccc12,?,0%,?,?,35µM*
O=C(NC(NNc1ccc([N+](=O)[O-])cc1)(C(F)(F)F)C(F)(F)F)c1ccccc1Cl,?,0%,?,-23%,?
C[C@@H](c1ccccc1)N1C[C@H](COCc2ccccc2)Oc2cc(N3CCC[C@H]3CO)ccc2S1(=O)=O,·,6%,·,·,·
Cc1sc(NC(=O)C2CCCO2)c(C#N)c1C (stereo not given),?,22%,-20%,-7%,-27%
COc1cc(C2CC(=O)Oc3c(C(CCN4CCCC(C)C4)c4ccc(N(C)C)cc4)c(OC)cc(OC)c32)cc(OC)c1OC (stereo not given),?,29%,40µM*,?,35µM*
N#CC1=C(C2CC2)CC(c2ccccc2)C(C#N)=C1N (stereo not given),50µM*,-7%,-8%,52%,1%
O=C(/C(=C/O)N=Nc1ccccc1Cl)c1ccccc1,40µM*,?,-26%[11.4 µM],32µM*,13µM*
CSC1=C(C#N)C2(CCCC2)C(C#N)=C(N)N1,?,·,·,·,5%
CCOC(=O)C1=CCN(S(=O)(=O)c2ccccc2)C1c1ccccc1 (stereo not given),·,-2%,·,·,·
O=C(c1c(F)cccc1F)N1CCCC(c2nc(-c3ccc(F)cc3)no2)C1 (stereo not given),0%,0%,-1%,30%,-6%
COc1ccccc1NC(=O)CSc1nc(N)c(C#N)cc1C#N,50µM*,0%,-8%,18%,?
CC1=CC(C#N)(C#N)C(C#N)(C#N)C(c2ccccc2)N1 (stereo not given),?,·,·,·,35µM*
CN1CCN(c2ccc(S(=O)(=O)N3CCCCC3)cc2NC(=O)COc2cccc(Cl)c2)CC1,40µM*,2%,?,-36%,?
